Compound activity from PubChem BioAssay.
Cav32 inh: Cav3.2 calcium influx blockers – cell-based, Fluo-4 calcium fluorescence, FDSS, MLSMR library, primary screen; B-score at 10 µM; Cav3.2-expressing cells; active compounds read low; 100,000 compounds, 4% hits; AID 449739, 2010;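 active means single-dose well whose peak fluorescence ratio is a statistical outlier from its plate by either plate-standardised score or position-corrected B-score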
CYP2C9 activ: human CYP2C9 activators, primary screen, biochemical, luminescence; Cytochrome P450 2C9 (Homo sapiens), P11712; recombinant CYP2C9, luciferin-H conversion; active compounds read high; factor 1 = untreated enzyme, 0 = blocked; activation factor at 5 µM; 96,000 compounds, 1.4% hits;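 active means activation factor of 2 or more for CYP2C9 at a 5 µM dose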
CYP2C19 inhib: blockers of cytochrome P450 2C19 activity – biochemical, luminescence, ADME assay, primary screen | P33261 | CYP2C19 Supersomes, luciferin-H EGE luminescence, 30 min | inhibition, % at 5 µM | 96,000 compounds, 21% hits;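 active means CYP2C19 inhibition above a set limit at 5 µM in the primary screen, cut at about 50% in these data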
CYP2C9 inh: blockers of cytochrome P450 2C9 activity – biochemical, luminescence, ADME assay, primary screen | inhibition, % at 5 µM | AID 777, 2007 | CYP2C9 Supersomes, luciferin-H conversion | P11712 | 96,000 compounds, 20% hits;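 active means blocking of liver enzyme CYP2C9 beyond about 50% at 5 µM, limit read from the data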
CYP2C19 act: human CYP2C19 activators, primary screen, biochemical, luminescence; recombinant CYP2C19, luciferin-H EGE luminescence; active compounds read high; 0 = fully inhibited enzyme, 1 = untreated enzyme; 96,000 tested, under 10 active; activation factor at 5 µM; Cytochrome P450 2C19 (Homo sapiens), P33261;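 active means activation factor of at least 2 at 5 µM in the primary screen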
A number is an active result; 0 = inactive; - = not tested or not shown. Sampled rows, rich in hits. Any-hit rate of the full collection: about 27%.

SMILES	Cav32 inh	CYP2C9 activ	CYP2C19 inhib	CYP2C9 inh	CYP2C19 act
Cc1ccc(CSc2nc3ncccc3[nH]2)cc1	0	0	76	56	0
COc1ccc(C)cc1S(=O)(=O)N(CC(=O)O)c1ccc(F)cc1	-	0	0	0	0
Brc1ccccc1CN1CCC(N2CCCCC2)CC1	0	0	0	0	0
COc1ccc(Cl)cc1C(=O)N1CCN=C1SC	0	0	0	0	0
CCN(Cc1ccccc1)S(=O)(=O)c1nc2nc(C)c(C)c(C)n2n1	0	0	0	0	0
CC(=O)c1cccc(NC(=O)c2csc(-n3nc(C)cc3C(F)(F)F)n2)c1	0	0	51	56	0
COc1ccc(OC)c(CN2CCN(C(=O)c3cccc4ccccc34)CC2)c1	0	0	55	0	0
CSc1nsc(SC)c1NC(=O)OCCc1ccccn1	0	0	95	0	0
C=CCC1CCCCC12NC(=O)NC2=O (configuration not stated)	0	0	0	0	0
CCc1c(C)nc2ncnn2c1Nc1ccc(C)c(C)c1	0	-	-	-	-
CNS(=O)(=O)c1cccc2cccnc12	0	0	0	0	0
CCOC(=O)C1=C(C)Nc2nnnn2C1c1ccc(OC)c(Br)c1 (configuration not stated)	0	0	0	66.7	0
O=C(c1ccco1)N1CCN(C(c2ccccc2Cl)c2nnnn2Cc2cccs2)CC1 (configuration not stated)	0	0	89	92	0
Cc1nn(Cc2ccc([N+](=O)[O-])cc2)c(=O)n1-c1ccc(F)cc1	0	0	0	86	0
COc1ccccc1CC(NC(C)=O)C(=O)N1CCN(C(=O)Nc2ccccc2Cl)CC1 (configuration not stated)	0	0	0	0	0
COc1ccc(-c2nnc(SCC(=O)NC(=O)NCc3ccco3)o2)cc1	0	0	52	0	0
CC1(c2nnc(-c3ccccc3)o2)CC(c2ccc(Cl)cc2)=NO1 (configuration not stated)	0	-	-	-	-
CCCn1nnc(NC(=O)c2ccc(OC)cc2)n1	0	0	0	0	0
O=C(NCCc1ccc(Cl)cc1)C1CCC(=O)N1Cc1ccc(F)cc1 (configuration not stated)	0	0	73	66	0
O=S(=O)(NCCc1ccncc1)c1cc(Br)ccc1F	0	0	89	51	0
N#CC1=C(SCC(=O)NC2CCCCC2)NC(=O)CC1c1ccco1 (configuration not stated)	-	0	72.1	58.7	0
CCCS(=O)(=O)c1c(S(=O)(=O)CCC)c2ccccn2c1C(=O)OC	0	0	0	51.7	0
O=C1c2ccccc2C(Nc2ccc(Cl)cc2)N1CCN1CCOCC1 (configuration not stated)	0	0	75	0	0
Cc1cccc(-n2c(SCc3cc(=O)n4ccsc4n3)nc3ccccc3c2=O)c1	0	0	0	0	0
CCCCNC(c1ccccc1)c1ccncc1 (configuration not stated)	0	0	70	0	0
SMILES	Cav32 inh	CYP2C9 activ	CYP2C19 inhib	CYP2C9 inh	CYP2C19 act
C[C@@H]1CC[C@@]2(O[C@@H](CCO)C[C@@H](O)[C@@H]2O)O1	0	-	-	-	-
Cc1nc(-c2cccc(NS(=O)(=O)c3cccc4ccccc34)c2)cs1	0	0	98	0	0
S=C(Nc1ccccc1)Nc1cc(Cl)ccc1Oc1ccccc1	0	0	96	95	0
NC(=O)C1CCN(C2CC(=O)N(c3ccc(F)c(Cl)c3)C2=O)CC1 (configuration not stated)	0	0	0	0	0
COc1ccc(OC)c(NS(=O)(=O)c2ccc3c(c2)CCC(=O)N3)c1	0	0	53	0	0
O=c1ccc(NS(=O)(=O)c2ccc(Cl)cc2)cn1Cc1ccc(Cl)c(Cl)c1	-4.4	0	97	90	0
O=C(CCCSc1nc2ccccc2[nH]1)NCc1ccco1	0	2	0	0	0
O=C(O)CCCNc1cc(N2CCC3(CC2)OCCO3)c2noc3c2c1C(=O)c1ccccc1-3	-	0	0	61	0
Cc1nnc(NC(=O)COc2ccccc2)s1	0	0	0	0	0
COc1ccc(C(C(=O)NC2CCCCC2)N(CC2CCCO2)C(=O)CNC(=O)c2ccco2)cc1 (configuration not stated)	0	0	0	0	0
COCCn1nnnc1C(C(C)C)N(Cc1cccnc1)Cc1cc2cc(OC)ccc2[nH]c1=O (configuration not stated)	-	0	0	0	0
CCNCCNc1ccc(Cl)cc1[N+](=O)[O-]	0	-	-	-	-
CCOc1ccc(S(=O)(=O)N(CC(=O)Nc2cc(C)on2)Cc2ccccc2Cl)cc1	0	0	71	82	0
CC(=O)N1CCc2cc(S(=O)(=O)CCC(=O)N3CCN(C(=O)c4ccco4)CC3)ccc21	0	-	-	-	-
C=C1C(C(=O)N2CCOCC2)C1C(=O)N1CCOCC1 (configuration not stated)	0	0	0	0	0
CCOc1cc(C2NC(=O)N(C)C(C)=C2C(=O)OC)cc(Br)c1O (configuration not stated)	0	0	0	86	0
CCOC(=O)C1CCCN(S(=O)(=O)c2c(C)c(C)cc(C)c2C)C1 (configuration not stated)	0	0	87	0	0
CCCCNC(=O)Nc1nnc(-c2ccc(Cl)cc2)o1	0	0	0	0	0
CCOC(=O)C1CCCN(C(=O)c2c(-c3ccccc3Cl)noc2C)C1 (configuration not stated)	0	0	78.7	69.4	0
Cc1cc(CSc2ccccc2)ccc1NC(=O)c1ccc(Cl)c([N+](=O)[O-])c1	0	0	0	0	0
CCN(c1nc(C)cc(OC)n1)S(=O)(=O)c1ccccc1	0	0	76.0	0	0
O=C(C1CC(c2cccc(Br)c2)=NO1)N1CCc2ccccc2C1 (configuration not stated)	-4.37	0	0	0	0
CCCCCCNc1c([N+](=O)[O-])cc(C)cc1[N+](=O)[O-]	0	-	-	-	-
CCOC(=O)C1=C(C)N(CCCC(=O)O)C(=O)NC1c1ccc(Br)cc1 (configuration not stated)	0	-	-	-	-
O=C(CC(C(=O)N1CCc2ccccc21)n1ccnc1)NCC1CCCO1 (configuration not stated)	0	0	0	65.3	0
SMILES	Cav32 inh	CYP2C9 activ	CYP2C19 inhib	CYP2C9 inh	CYP2C19 act
c1ccc(CCn2c(C3CC3)nc3ccccc32)cc1	0	0	98	66	0
O=C(c1ccc(-c2cccc(C(F)(F)F)c2)o1)N1CCOCC1	0	0	0	0	0
Cc1c(C)n(C(=O)CSc2ncn[nH]2)c2ccccc12	0	0	59.4	0	0
C=C(C)C(=O)N1CC2(CC(c3cccc(NC(=O)/C(C)=C\C)c3)=NO2)C[C@H]1C(N)=O (some centres not stated)	0	-	-	-	-
O=C(Nc1ccc(N2CCCC2)cc1)c1cccc(F)c1	-5.7	0	0	0	0
Clc1ccc(NCc2nnc3n2CCCCC3)cc1	0	0	55	0	0
COc1cc2c(C(=O)N3CCN(c4ccccc4C)CC3)c(C)oc2cc1Br	0	0	59.7	71.8	0
